Experimental data reported in PubChem BioAssay.

Experiment: growth of efflux-deficient E. coli DRC39 – strain DRC39, OD650, 48 h, E. coli filamentation inducers, primary screen (AID 1179);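 further: screen aims at cell division blockers that make cells filament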
Details: E. coli DRC39 delta-acrAB growth, higher = more signal, called active from +8 up or from −8 down

z-score, inactive:
COC(=O)[C@H](C)NC(=O)CC=C[C@@H](C)[C@@H]1C=C[C@H](O)[C@@H](CO)O1 0.384
C[C@H]1CC[C@@H](C(=O)O)N[C@@H]1c1cccc(N2CCCC2=O)c1 0.215
CO[C@@H]1[C@H](O)CO[C@H]1C=Cc1ccccc1 0.207
COC(=O)[C@H](C)NC(=O)CCC1CC(OC(=O)NCCc2ccc(F)cc2)CC2(CCCC(COC(=O)NCc3ccccc3)O2)O1 (stereo partly specified) -0.445
CC(C)CON=C1C[C@@H](O)[C@@H](O)[C@@H]2[C@@H]3C(=O)N(c4ccc(F)cc4F)C(=O)[C@@H]3CC[C@@H]12 0.15
O=C1C=C[C@@H](O)[C@@H]2[C@@H]3C(=O)N(Cc4ccc5c(c4)OCO5)C(=O)[C@@H]3CC[C@@H]12 -0.173
CC[C@@H](c1ccccc1)n1c(=O)n2n(c1=O)[C@H]1[C@H](O)[C@@H]3O[C@@H]3C(=NOCc3ccccc3)[C@H]1CC2 -0.95
CC(=O)OC[C@H]1O[C@H](CC=NOC[C@@H](O)COCc2ccco2)C=C[C@@H]1OC(C)=O 0.924
C[C@H]1C=CCC(=O)OC[C@H](C)C(=O)N2CCC[C@H]2C(=O)OC1 0.205
CC(C)CON=C1C[C@@H](O)[C@@H](O)[C@@H]2[C@@H]3C(=O)N(Cc4ccc5c(c4)OCO5)C(=O)[C@@H]3CC[C@@H]12 -0.563
CCOC(=O)CCN1C(=O)[C@H]2[C@H]3[C@H](O)[C@H](O)CC(=NNC(=O)OCC)[C@H]3CC[C@H]2C1=O -0.318
